Here are results for 102 molecules from ChEMBL document CHEMBL1201862, “PubChem BioAssay data set” (2004).

The whole screen tested about 400,000 compounds, of which about 2,100 (0.53%) were called active. Not shown: some 14% with an inconclusive outcome. No rule for the calls is given here. The full list was thinned out, with actives kept by preference.

In this test the target is Ataxin-2 (Homo sapiens) (UniProt Q99700). The test can be described thus: qHTS for Inhibitors of ATXN expression. Format: functional.
Ataxin-2 (Homo sapiens), sequence (Q99700 whole entry): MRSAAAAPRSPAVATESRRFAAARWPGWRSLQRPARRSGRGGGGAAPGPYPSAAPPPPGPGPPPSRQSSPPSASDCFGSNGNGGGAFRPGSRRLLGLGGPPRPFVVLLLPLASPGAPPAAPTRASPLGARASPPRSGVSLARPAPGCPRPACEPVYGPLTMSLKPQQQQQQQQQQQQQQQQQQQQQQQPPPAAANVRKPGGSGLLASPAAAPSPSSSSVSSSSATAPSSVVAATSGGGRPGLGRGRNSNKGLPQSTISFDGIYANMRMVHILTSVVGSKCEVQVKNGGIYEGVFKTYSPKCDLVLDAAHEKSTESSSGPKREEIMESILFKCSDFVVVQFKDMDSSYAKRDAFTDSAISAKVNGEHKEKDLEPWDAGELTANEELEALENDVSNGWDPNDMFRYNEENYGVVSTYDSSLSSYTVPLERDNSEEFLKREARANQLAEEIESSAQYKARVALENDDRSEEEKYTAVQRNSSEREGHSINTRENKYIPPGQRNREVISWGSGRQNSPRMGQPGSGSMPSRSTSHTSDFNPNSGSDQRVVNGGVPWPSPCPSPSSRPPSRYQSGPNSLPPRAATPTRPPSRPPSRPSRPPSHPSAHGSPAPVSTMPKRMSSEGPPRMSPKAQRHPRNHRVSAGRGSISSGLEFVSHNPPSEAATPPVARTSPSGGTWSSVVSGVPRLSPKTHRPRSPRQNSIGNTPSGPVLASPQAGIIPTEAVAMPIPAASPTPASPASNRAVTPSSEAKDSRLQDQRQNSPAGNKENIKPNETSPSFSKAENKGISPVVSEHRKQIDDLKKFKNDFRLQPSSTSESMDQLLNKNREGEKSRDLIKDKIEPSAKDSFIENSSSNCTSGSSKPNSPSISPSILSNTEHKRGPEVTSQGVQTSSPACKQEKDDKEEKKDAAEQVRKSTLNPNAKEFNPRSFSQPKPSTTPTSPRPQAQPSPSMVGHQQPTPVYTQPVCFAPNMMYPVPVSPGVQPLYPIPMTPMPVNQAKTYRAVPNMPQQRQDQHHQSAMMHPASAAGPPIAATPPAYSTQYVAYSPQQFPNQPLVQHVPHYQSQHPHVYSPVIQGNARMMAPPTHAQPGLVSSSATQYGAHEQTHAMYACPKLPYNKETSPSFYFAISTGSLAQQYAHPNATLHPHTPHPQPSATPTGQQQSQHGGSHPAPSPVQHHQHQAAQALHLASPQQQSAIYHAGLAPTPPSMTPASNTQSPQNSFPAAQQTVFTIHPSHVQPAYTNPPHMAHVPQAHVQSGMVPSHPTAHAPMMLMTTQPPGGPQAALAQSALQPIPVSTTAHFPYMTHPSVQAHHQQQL
For the molecule `Cc1nc2ccccc2nc(C)c1=NOCc1cccc(F)c1`, the Potency result was “inactive”. The value for `CCc1cc(=O)oc2c(CN3CCN(C)CC3)c(O)ccc12` was “inactive”; that for `C[C@@H]1C(c2cccc(Cl)c2)=NN(c2ccccc2)[C@H]1C(=O)N1CCOC1=O` was “inactive”. Take `CCN(C(=O)COC(=O)C1CCC(C(C)(C)C)CC1)c1c(N)n(Cc2ccccc2)c(=O)[nH]c1=O` (configuration not stated): the Potency is 22.4 µM (active).

For `Cc1cc(C)c(C#N)c(SCC(=O)C2CC2)n1`, the Potency entry is “inactive”.

With `Cc1cc(C)cc(NC2=C(c3ccccc3)C(=O)c3ccccc32)c1`, the Potency is 20 µM (active). The value for `CCSc1nnc(NC(=O)CN2C(=O)C3CC=CCC3C2=O)s1` (configuration not stated) was “inactive”; that for `COC(=O)c1nc2ccc(N3CCOCC3)cc2c(C)c1C(=O)OC` was “inactive”.

As to `Cc1ccc(Sc2nc3ccc(C)cn3c(=O)c2/C=N/O)cc1`, the Potency result was “inactive”.

As to `NNC(=O)c1oc2ccccc2c1-n1cccc1`, the Potency result was “inactive”. `Cc1ccc2nc3c(cc(C(=O)NC4CCS(=O)(=O)C4)n3Cc3ccccc3)c(=O)n2c1` (configuration not stated): the Potency result is “inactive”. For the molecule `COc1ccc(C[C@H]2CN3C(=NC[C@@H]3Cc3ccc(O)cc3)N2CCNC(=O)c2ccc(C)c(Br)c2)cc1`, the Potency is 39.8 µM (active). Take `Cc1cc(C)c2c(N)c(C(=O)C(C)(C)C)sc2n1`: the Potency entry is “inactive”. `Cc1cc(N2CCN(C(=O)c3ccco3)CC2)n2nc(-c3cccc(Cl)c3)cc2n1`: the Potency was 35.5 µM (active).

With `COc1cccc(C2NC(=O)CCC2[N+](=O)[O-])c1` (configuration not stated), the Potency entry is “inactive”.

For the molecule `COc1ccc(C2=CC(c3ccc(N(C)C)cc3)n3nnnc3N2)cc1` (configuration not stated), the Potency result is “inactive”. `NSc1nc(N)c2nc(-c3ccccc3)c(-c3ccccc3)nc2n1`: the Potency result was “inactive”. As to `CCS(=O)(=O)N1Cc2ccccc2CC1C(=O)N(C)CC(=O)Nc1ccc(OC)cc1` (configuration not stated), the Potency result was “inactive”. The value for `COc1ccc(CNCCSc2nnnn2C)c(OC)c1OC` was “inactive”; that for `CC(C)CC(COCc1cccc(Cl)c1)N1CCN(C(=O)c2ccc(C(F)(F)F)cc2)CCC1=O` (configuration not stated) was 39.8 µM (active); that for `C[C@@H]1CN([C@H](C)CO)S(=O)(=O)c2ccc(C#Cc3ccccc3F)cc2O[C@@H]1CN(C)C(=O)Cc1ccccc1` was 25.1 µM (active).

Consider `COc1ccc(-n2cc(C(=O)c3cc(Cl)ccc3O)cc(C#N)c2=O)cc1`, for which the Potency result is “inactive”. As for `CCOc1ccc(NC(=O)Cc2cccc3ccccc23)c([N+](=O)[O-])c1`, the Potency entry was “inactive”.

Turning to `CCCCN(C(=O)c1ccc2ccccc2c1)c1c(N)n(CCCC)c(=O)[nH]c1=O`, the Potency entry is “inactive”.

Take `O=S(=O)(c1ccc(F)cc1)N1CCc2ccccc2C1`: the Potency result was “inactive”. With `CCOC(=O)c1c(C)[nH]c(C(=O)COC(=O)CCNS(=O)(=O)c2ccc(NC(C)=O)cc2)c1C`, the Potency result is “inactive”. The value for `C[C@H]1CN([C@@H](C)CO)C(=O)Cc2cc(NC(=O)CCC(F)(F)F)ccc2O[C@H]1CN(C)Cc1ccc(C(F)(F)F)cc1` was 39.8 µM (active). For the molecule `N#CC1=C(N)Oc2cc(O)ccc2C1c1ccc(Br)s1` (configuration not stated), the Potency entry is “inactive”. The value for `CN(C)c1ccc(/C=c2\c3cc([N+](=O)[O-])ccc3n3c2cc(-c2ccccc2)[n+]3C)cc1` was 31.6 µM (active); that for `COc1cc2c(cc1N/C=C(\C#N)c1nc(-c3ccccc3)cs1)oc1ccccc12` was “inactive”. As to `COc1cccc(/C=N/n2c(SC)nnc2-c2ccccc2)c1O`, the Potency result was “inactive”. Regarding `COc1ccccc1-c1nnc(-c2ccc(C)cc2)o1`, the Potency entry is “inactive”. The value for `CCOC(=O)C1CCN(C(=O)Nc2ccc3nc(-c4ccco4)c(-c4ccco4)nc3c2)CC1` was “inactive”; that for `C#CC(=O)N(c1ccc(OC)c(OC)c1)C(C(=O)NC1CCCC1)c1cccs1` (configuration not stated) was 25.1 µM (active); that for `O=C(NC1CCN(Cc2ccccc2)CC1)c1ccc(Cn2c(=S)[nH]c3ccc(N4CCOCC4)cc3c2=O)cc1` was “inactive”.

With `CCN(CC)S(=O)(=O)c1ccc(NC(=O)c2ccc3c(=O)n4c(nc3c2)CCCCC4)cc1`, the Potency is 11.2 µM (active). Turning to `Clc1ccc(-c2nc3cnccn3c2NC2CCCC2)cc1`, the Potency result is “inactive”. As to `O=C(NCCNc1ccc([N+](=O)[O-])cc1)c1cccc(Br)c1`, the Potency result is “inactive”. With `CCOC(=O)c1cnc2nc(N3CCOCC3)nn2c1N`, the Potency result is “inactive”. With `Cc1csc(NC(=O)c2cc(O)nc3ccc(S(=O)(=O)N4CCOCC4)cc23)n1`, the Potency entry is “inactive”. For `O=C(OCC(=O)N(c1ccccc1)C1CCCCC1)c1ccc(CO)cc1`, the Potency entry was “inactive”. Turning to `O=C(CCl)N(c1ccccc1)c1ccccc1`, the Potency is 7.52 µM (active). As for `COc1ccc(S(=O)(=O)NCCc2cn3nc(C)c(C)nc3n2)cc1`, the Potency result is “inactive”.

Consider `N=C(N)NS(=O)(=O)c1ccc(NC(=S)NC(=O)Cc2ccc(Cl)cc2)cc1`, for which the Potency entry was “inactive”. The value for `COc1ccc(CCNC(=O)CCS(=O)(=O)c2ccc3nc(C)sc3c2)cc1OC` was “inactive”; that for `O=C(CN(c1cccc(C(F)(F)F)c1)S(=O)(=O)c1ccc(Cl)c([N+](=O)[O-])c1)NCc1ccccc1Cl` was 39.8 µM (active). Consider `O=C(NCc1cccc(F)c1)c1cccc2c1C(=O)c1ccc(N3CCC(Cc4ccccc4)CC3)cc1S2(=O)=O`, for which the Potency result was “inactive”. As for `CCCN(CCC)CC(O)Cn1cc(/C=C/C(=O)c2ccc(OCC)cc2)c2ccccc21` (configuration not stated), the Potency entry is “inactive”. The value for `CCC(C)Sc1cccc(-c2nc3cnccn3c2NC2CCCCC2)c1` (configuration not stated) was “inactive”; that for `Cc1ccc(S(=O)(=O)NC(C(=O)Oc2ccc3c(C)c(Cl)c(=O)oc3c2)c2ccccc2)cc1` (configuration not stated) was “inactive”; that for `CCN1CCN(S(=O)(=O)c2ccc3c4c(cccc24)C(=O)N3CC)CC1` was “inactive”. The value for `CCCCOc1ccccc1C1C(C(=O)OC)=CN(CC)C=C1C(=O)OC` was “inactive”. Turning to `Cn1nc(C(=O)Nc2cccc(S(=O)(=O)N3CCCC3)c2)c2ccccc2c1=O`, the Potency entry is “inactive”. Turning to `CCCCCc1c(-c2ccc(Cl)cc2)ncn1CCc1ccccc1OC`, the Potency is 39.8 µM (active).

In the case of `COc1ccc(-c2nnc(-c3ccc(F)cc3)o2)cc1`, the Potency entry is “inactive”. As for `CC(C)C1OC2(C)OC(=N)C1(C#N)C(C#N)(C#N)C2c1ccccc1` (configuration not stated), the Potency result is “inactive”.

Regarding `O=C(Cc1cccc2ccccc12)Nc1cc(C(=O)O)cc(C(=O)O)c1`, the Potency result was “inactive”. The value for `CCOc1ccc(C(=O)C(CN2CCOCC2)c2ccccc2)cc1` (configuration not stated) was 35.5 µM (active). The value for `COC(=O)c1ccc(S(=O)(=O)NCc2ccco2)o1` was “inactive”. Take `CNC(=S)N/N=C/c1c2ccccc2c(Cl)c2ccccc12`: the Potency result is “inactive”. The value for `Cc1cccc(NC(=O)c2[nH]cnc2C(=O)NCCCCCNC(=O)OC(C)(C)C)c1` was 20 µM (active); that for `OCCCc1nc2n(n1)C(c1ccccc1)C=C(c1ccc(F)cc1)N2` (configuration not stated) was “inactive”; that for `COCCn1c(N)c(C(=O)NCc2cccs2)c2nc3ccccc3nc21` was “inactive”. Take `Cc1c(NS(=O)(=O)c2ccc(NCCN3CCOCC3)c([N+](=O)[O-])c2)c(=O)n(-c2ccccc2)n1C`: the Potency result was “inactive”.

Consider `COCCCn1/c(=N/C(C)=O)c(C#N)cc2c(=O)n3cccc(C)c3nc21`, for which the Potency result was “inactive”. On to `Cc1ccccc1C(=O)OC(C)CN1CCN(C)CC1` (configuration not stated), for which the Potency result is “inactive”. As to `COc1ccc(-c2nn(-c3ccccc3)cc2C(=O)Nc2ccc(C(=O)O)cc2)cc1OC`, the Potency result was “inactive”. In the case of `Nc1ccc(-c2nc(-c3ccccc3)nc3ccccc23)cc1`, the Potency entry was “inactive”. As to `Cc1noc(C)c1S(=O)(=O)Nc1ccc(C(C)C)cc1`, the Potency entry is “inactive”. In the case of `CCN1CCN(c2nc3c(C)cccn3c(=O)c2/C=C(\C#N)C(=O)NC)CC1`, the Potency result was “inactive”. In the case of `CC(=O)N(C1=C(Cl)C(=O)c2ccccc2C1=O)c1ccc(C(=O)O)cc1`, the Potency result was “inactive”. For the molecule `CC1(C)CC(=O)C2=C(C1)c1c(ccc3ccccc13)NC2c1ccc(C(=O)O)cc1` (configuration not stated), the Potency result is “inactive”. In the case of `CCOC(=O)c1sc2nc(C)cc(-c3ccccc3)c2c1N`, the Potency entry was “inactive”. The value for `O=C(CCCC(=O)NNC(=O)Nc1ccccc1)NNC(=O)Nc1ccccc1` was “inactive”; that for `CCCc1nc2ccc(C)cn2c1Cc1ccccc1` was 22.4 µM (active); that for `O=C(C1=NN(c2ccccc2)C2C(=O)N(c3cccc(Cl)c3)C(=O)C12)c1ccccc1` (configuration not stated) was “inactive”. For `CN1CCCC1CCNc1ccc2c(=O)c3ccccc3oc2c1` (configuration not stated), the Potency result is “inactive”. Turning to `Cn1ncc2c(ON=C(N)c3ccc(C(C)(C)C)cc3)ncnc21`, the Potency was 39.8 µM (active). Consider `O=C(O)CN1C(=O)C2C3CCC(C3)C2C1=O` (configuration not stated), for which the Potency entry was “inactive”.

On to `CCN(CC)CCn1c(-c2ccccc2)cs/c1=N\c1ccccc1`, for which the Potency is 15.8 µM (active). In the case of `CCN(C(=O)COC(=O)c1ccc(OC)c(S(=O)(=O)N(C)Cc2ccccc2)c1)C1CCS(=O)(=O)C1` (configuration not stated), the Potency result is “inactive”.

Turning to `COC(=O)c1[nH]c2ccc(Br)cc2c1NC(=O)C(C)N1CCN(C2CCCCC2)CC1` (configuration not stated), the Potency is 39.8 µM (active).

As to `OC[C@@H]1[C@@H](c2ccccc2)C(c2cccc(Cl)c2)=NN1c1ccccc1`, the Potency result is “inactive”. The value for `Cc1sc(NC(=O)c2ccco2)nc1-c1ccc2c(c1)CC(C)N2C(=O)C1CC1` (configuration not stated) was 28.2 µM (active); that for `COc1ccc(S(=O)(=O)N2CCCC(C(=O)NCCCn3ccnc3)C2)cc1OC` (configuration not stated) was “inactive”; that for `CC(NNC(=S)N1CCCCCC1)c1ccc2ccccc2n1` (configuration not stated) was 12.6 µM (active). For the molecule `CC(=O)c1ccccc1NC(=O)COC(=O)c1cc[n+]([O-])cc1`, the Potency result is “inactive”. Regarding `CC(=O)c1sc2nc(C)c3c(c2c1N)CCCC3`, the Potency result was “inactive”. For the molecule `O=C1CSC(N/N=C/c2ccncc2)=N1`, the Potency entry was “inactive”.

As to `CCCCCCc1cc2cc(S(=O)(=O)c3ccc(F)c(Cl)c3)c(=O)oc2cc1O`, the Potency result is “inactive”. The value for `Cc1ccc(NC(=O)CSc2nc3ccccc3c(=O)n2CCCN2CCCCC2)cc1C` was 31.6 µM (active); that for `COc1c(C)cc(S(=O)(=O)NCc2ccco2)c(C)c1C` was “inactive”. Regarding `NC(=S)NN=Cc1nccc2c(C(F)(F)C(F)(F)C(F)(F)F)cccc12`, the Potency was 1 µM (active).

For `Clc1cccc(Cc2c(-c3ccco3)nc3ccc(Cl)cn23)c1`, the Potency is 28.2 µM (active). As for `COc1c(C)cc(S(=O)(=O)N2CCOCC2)c(C)c1C`, the Potency entry was “inactive”. Take `CN(C)CCCN(C(=O)c1ccc2c(c1)CCCC2)c1nc2ccc(Cl)cc2s1`: the Potency is 31.6 µM (active). With `COc1ccc(OC)c([N+](=O)[O-])c1C(N)=O`, the Potency entry is “inactive”. With `C=CC[C@@H](CC(=O)N[C@@H](CO)Cc1ccccc1)C(=O)N[C@H](COC(=O)[C@H](CC=C)CC(=O)OC(C)(C)C)Cc1c[nH]c2ccccc12`, the Potency is 28.2 µM (active).

Consider `COc1ccc(C2CC(c3ccccc3C(F)(F)F)=NN2c2ccc(S(N)(=O)=O)cc2)cc1` (configuration not stated), for which the Potency result is “inactive”. `CCN1CCSc2ccc(C(=O)NCc3ccccc3F)cc21`: the Potency entry is “inactive”.

Consider `C=CCc1cccc(/C=N/NC(=O)C(=O)Nc2ccc(C)cc2)c1O`, for which the Potency entry is “inactive”.

Take `Fc1cccc(/C=N/Nc2cc(N3CCOCC3)ncn2)c1`: the Potency entry was “inactive”.
